# Results from the supplement of paper PMC4466140.
# Tests used:
# Assay in all cases: SPOT peptide array binding signal intensity (averaged, normalized) (arbitrary units (background-subtracted, floor 0; scale differs between SH3 domains)); higher = stronger binding of the SH3 domain to the peptide
# [1] = biological target: AgAbp1
# Procedure, shortened: (§1)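 SH3 domains from four yeast species were expressed as GST fusions in E. coli BL21(DE3) and purified on glutathione Sepharose. Each was incubated at 10 μg/ml overnight at 4°C in TBS-based blocking buffer on cellulose membranes bearing synthetic 15-mer peptides, in which serines replaced cysteines. Bound protein was detected with anti-GST antibody, an HRP anti-mouse secondary and luminol, then imaged and quantified with Genespotter. The binding signal is the normalized, background-subtracted spot intensity averaged over replicates, in arbitrary units that are not the same from one domain to another.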
# [2] = biological target: AgBbc1
# Procedure, shortened: as §1
# [3] = biological target: AgBem1-D1
# Procedure, shortened: as §1
# [4] = biological target: AgBzz1-D1
# Procedure, shortened: as §1
# [5] = biological target: AgBzz1-D2
# Procedure, shortened: as §1
# [6] = biological target: AgCyk3
# Procedure, shortened: as §1
# [7] = biological target: AgFus1
# Procedure, shortened: as §1
# [8] = biological target: AgHof1
# Procedure, shortened: as §1
# [9] = biological target: AgHse1
# Procedure, shortened: as §1
# [10] = biological target: AgLsb1
# Procedure, shortened: as §1
# [11] = biological target: AgLsb4
# Procedure, shortened: as §1
# [12] = biological target: AgMyo5
# Procedure, shortened: as §1
# [13] = biological target: AgNbp2
# Procedure, shortened: as §1
# [14] = biological target: AgRvs167
# Procedure, shortened: as §1
# [15] = biological target: AgSho1
# Procedure, shortened: as §1
# [16] = biological target: AgSla1-D1-D2
# Procedure, shortened: as §1
# [17] = biological target: AgSla1-D3
# Procedure, shortened: as §1
# [18] = biological target: CaAbp1-D1
# Procedure, shortened: as §1
# [19] = biological target: CaAbp1-D2
# Procedure, shortened: as §1
# [20] = biological target: CaBbc1
# Procedure, shortened: as §1
# [21] = biological target: CaBem1-D1
# Procedure, shortened: as §1
# [22] = biological target: CaBzz1-D1
# Procedure, shortened: as §1
# [23] = biological target: CaBzz1-D2
# Procedure, shortened: as §1
# [24] = biological target: CaCyk3
# Procedure, shortened: as §1
# [25] = biological target: CaFus1
# Procedure, shortened: as §1
# [26] = biological target: CaHof1
# Procedure, shortened: as §1
# [27] = biological target: CaHse1
# Procedure, shortened: as §1
# [28] = biological target: CaLsb1
# Procedure, shortened: as §1
# [29] = biological target: CaLsb4
# Procedure, shortened: as §1
# [30] = biological target: CaMyo5
# Procedure, shortened: as §1
# [31] = biological target: CaNbp2
# Procedure, shortened: as §1
# [32] = biological target: CaRvs167
# Procedure, shortened: as §1
# [33] = biological target: CaRvs167-3
# Procedure, shortened: as §1
# [34] = biological target: CaSho1
# Procedure, shortened: as §1
# [35] = biological target: CaSla1-D1-D2
# Procedure, shortened: as §1
# [36] = biological target: CaSla1-D3
# Procedure, shortened: as §1
# [37] = biological target: ScAbp1
# Procedure, shortened: as §1
# [38] = biological target: ScBbc1
# Procedure, shortened: as §1
# [39] = biological target: ScBem1-D1
# Procedure, shortened: as §1
# [40] = biological target: ScBzz1-D1
# Procedure, shortened: as §1
# [41] = biological target: ScBzz1-D2
# Procedure, shortened: as §1
# [42] = biological target: ScCyk3
# Procedure, shortened: as §1
# [43] = biological target: ScFus1
# Procedure, shortened: as §1
# [44] = biological target: ScHof1
# Procedure, shortened: as §1
# [45] = biological target: ScHse1
# Procedure, shortened: as §1
# [46] = biological target: ScLsb1
# Procedure, shortened: as §1
# [47] = biological target: ScLsb2
# Procedure, shortened: as §1
# [48] = biological target: ScLsb3
# Procedure, shortened: as §1
# [49] = biological target: ScLsb4
# Procedure, shortened: as §1
# [50] = biological target: ScMyo3
# Procedure, shortened: as §1
# [51] = biological target: ScMyo5
# Procedure, shortened: as §1
# [52] = biological target: ScNbp2
# Procedure, shortened: as §1
# [53] = biological target: ScPex13
# Procedure, shortened: as §1
# [54] = biological target: ScRvs167
# Procedure, shortened: as §1
# [55] = biological target: ScSho1
# Procedure, shortened: as §1
# [56] = biological target: ScSla1-D1-D2
# Procedure, shortened: as §1
# [57] = biological target: ScSla1-D3
# Procedure, shortened: as §1
# [58] = biological target: SpAbp1-D1
# Procedure, shortened: as §1
# [59] = biological target: SpBbc1
# Procedure, shortened: as §1
# [60] = biological target: SpBzz1-D1
# Procedure, shortened: as §1
# [61] = biological target: SpBzz1-D2
# Procedure, shortened: as §1
# [62] = biological target: SpCyk3
# Procedure, shortened: as §1
# [63] = biological target: SpHof1
# Procedure, shortened: as §1
# [64] = biological target: SpHof1-2
# Procedure, shortened: as §1
# [65] = biological target: SpHof1-3
# Procedure, shortened: as §1
# [66] = biological target: SpHse1
# Procedure, shortened: as §1
# [67] = biological target: SpLsb1
# Procedure, shortened: as §1
# [68] = biological target: SpLsb4
# Procedure, shortened: as §1
# [69] = biological target: SpMyo1
# Procedure, shortened: as §1
# [70] = biological target: SpNbp2
# Procedure, shortened: as §1
# [71] = biological target: SpPex13
# Procedure, shortened: as §1
# [72] = biological target: SpRvs167
# Procedure, shortened: as §1
# [73] = biological target: SpSla1-D1-D2
# Procedure, shortened: as §1
# [74] = biological target: SpSla1-D3
# Procedure, shortened: as §1
binder,measurement,setting,value
HVRRSILALPLGVLL,SPOT peptide array binding signal intensity,[1],8
same,SPOT peptide array binding signal intensity,[2],2.75
same,SPOT peptide array binding signal intensity,[3],39
same,SPOT peptide array binding signal intensity,[4],≤ 0
same,SPOT peptide array binding signal intensity,[5],2.5
same,SPOT peptide array binding signal intensity,[6],1
same,SPOT peptide array binding signal intensity,[7],605
same,SPOT peptide array binding signal intensity,[8],22.8
same,SPOT peptide array binding signal intensity,[9],325
same,SPOT peptide array binding signal intensity,[10],61.5
same,SPOT peptide array binding signal intensity,[11],201
same,SPOT peptide array binding signal intensity,[12],≤ 0
same,SPOT peptide array binding signal intensity,[13],57
same,SPOT peptide array binding signal intensity,[14],0.5
same,SPOT peptide array binding signal intensity,[15],64
same,SPOT peptide array binding signal intensity,[16],6
same,SPOT peptide array binding signal intensity,[17],5
same,SPOT peptide array binding signal intensity,[18],120
same,SPOT peptide array binding signal intensity,[19],85
same,SPOT peptide array binding signal intensity,[20],10
same,SPOT peptide array binding signal intensity,[21],10
same,SPOT peptide array binding signal intensity,[22],21
same,SPOT peptide array binding signal intensity,[23],22
same,SPOT peptide array binding signal intensity,[24],3
same,SPOT peptide array binding signal intensity,[25],2060
same,SPOT peptide array binding signal intensity,[26],≤ 0
same,SPOT peptide array binding signal intensity,[27],25
same,SPOT peptide array binding signal intensity,[28],0.25
same,SPOT peptide array binding signal intensity,[29],47
same,SPOT peptide array binding signal intensity,[30],5.25
same,SPOT peptide array binding signal intensity,[31],450
same,SPOT peptide array binding signal intensity,[32],16.8
same,SPOT peptide array binding signal intensity,[33],7.75
same,SPOT peptide array binding signal intensity,[34],439
same,SPOT peptide array binding signal intensity,[35],≤ 0
same,SPOT peptide array binding signal intensity,[36],25
same,SPOT peptide array binding signal intensity,[37],22
same,SPOT peptide array binding signal intensity,[38],≤ 0
same,SPOT peptide array binding signal intensity,[39],10
same,SPOT peptide array binding signal intensity,[40],12.5
same,SPOT peptide array binding signal intensity,[41],3.5
same,SPOT peptide array binding signal intensity,[42],56
same,SPOT peptide array binding signal intensity,[43],522
same,SPOT peptide array binding signal intensity,[44],1.5
same,SPOT peptide array binding signal intensity,[45],772
same,SPOT peptide array binding signal intensity,[46],5.5
same,SPOT peptide array binding signal intensity,[47],≤ 0
same,SPOT peptide array binding signal intensity,[48],182
same,SPOT peptide array binding signal intensity,[49],15.5
same,SPOT peptide array binding signal intensity,[50],≤ 0
same,SPOT peptide array binding signal intensity,[51],≤ 0
same,SPOT peptide array binding signal intensity,[52],114
same,SPOT peptide array binding signal intensity,[53],≤ 0
same,SPOT peptide array binding signal intensity,[54],22.2
same,SPOT peptide array binding signal intensity,[55],1000
same,SPOT peptide array binding signal intensity,[56],5
same,SPOT peptide array binding signal intensity,[57],2
same,SPOT peptide array binding signal intensity,[58],124
same,SPOT peptide array binding signal intensity,[59],2
same,SPOT peptide array binding signal intensity,[60],30
same,SPOT peptide array binding signal intensity,[61],≤ 0
same,SPOT peptide array binding signal intensity,[62],3
same,SPOT peptide array binding signal intensity,[63],49
same,SPOT peptide array binding signal intensity,[64],8.5
same,SPOT peptide array binding signal intensity,[65],180
same,SPOT peptide array binding signal intensity,[66],508
same,SPOT peptide array binding signal intensity,[67],2
same,SPOT peptide array binding signal intensity,[68],73.5
same,SPOT peptide array binding signal intensity,[69],2.5
same,SPOT peptide array binding signal intensity,[70],194
same,SPOT peptide array binding signal intensity,[71],≤ 0
same,SPOT peptide array binding signal intensity,[72],9.83
same,SPOT peptide array binding signal intensity,[73],2
same,SPOT peptide array binding signal intensity,[74],1
PAPPPPPRASRPTPN,SPOT peptide array binding signal intensity,[1],7.5
same,SPOT peptide array binding signal intensity,[2],438
same,SPOT peptide array binding signal intensity,[3],19.5
same,SPOT peptide array binding signal intensity,[4],57
same,SPOT peptide array binding signal intensity,[5],8
same,SPOT peptide array binding signal intensity,[6],1
same,SPOT peptide array binding signal intensity,[7],≤ 0
same,SPOT peptide array binding signal intensity,[8],0.5
same,SPOT peptide array binding signal intensity,[9],1.5
same,SPOT peptide array binding signal intensity,[10],6.5
same,SPOT peptide array binding signal intensity,[11],185
same,SPOT peptide array binding signal intensity,[12],≤ 0
same,SPOT peptide array binding signal intensity,[13],111
same,SPOT peptide array binding signal intensity,[14],34.2
same,SPOT peptide array binding signal intensity,[15],≤ 0
same,SPOT peptide array binding signal intensity,[16],3.5
same,SPOT peptide array binding signal intensity,[17],2
same,SPOT peptide array binding signal intensity,[18],24.5
same,SPOT peptide array binding signal intensity,[19],3
same,SPOT peptide array binding signal intensity,[20],657
same,SPOT peptide array binding signal intensity,[21],21
same,SPOT peptide array binding signal intensity,[22],934
same,SPOT peptide array binding signal intensity,[23],162
same,SPOT peptide array binding signal intensity,[24],21
same,SPOT peptide array binding signal intensity,[25],45.5
same,SPOT peptide array binding signal intensity,[26],17.5
same,SPOT peptide array binding signal intensity,[27],3.5
same,SPOT peptide array binding signal intensity,[28],0.5
same,SPOT peptide array binding signal intensity,[29],939
same,SPOT peptide array binding signal intensity,[30],1.5
